Results published in PubChem BioAssay AID504773 (Broad Institute, 2011).
Entries with a potency or affinity are not part of this list. Activity calls are given as the source filed them.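 Rule for the calls: active = polarization signal falls with dose and the fitted half-maximal concentration is at or below ten times the sample's top valid dose; inconclusive = flat curve at 30 to 70% inhibition, or poor fit; inactive = signal rises, flat within 30%, or potency beyond limit.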

What follows are compounds tested against Golgi-associated PDZ and coiled-coil motif-containing protein (Homo sapiens) (UniProt Q9HD26) (assay: CAL PDZ peptide-binding inhibitors, dose response, biochemical, fluorescence polarization, Cerulean-tagged CAL PDZ, cherry-picks (AID 504773)). Conditions: 1 h; series mostly up to 50 µM.

outcome, inactive:
CC1CCN(C(=O)COC(=O)c2cccs2)CC1
Cc1cc(=O)n2c3ccccc3n(CC(O)CN3CCN(CCO)CC3)c2c1C#N (configuration not stated)
CCOC(=O)NC(=O)COC(=O)CCCSc1nc2ccccc2s1
O=C(O)c1[nH]c2ccccc2c1C(c1ccccc1)c1c(C(=O)O)[nH]c2ccccc12
CCOc1ccc(C(=O)NCC(=O)N2CCC(C)CC2)cc1OCC
Cc1cc(NC(=O)CSc2nnc(-c3ccccc3)c(-c3ccccc3)n2)no1
Cc1cccc(C)c1NC(=S)NC(=O)c1ccc(Br)o1
CC1=NN(C(N)=S)C(=O)C1N=Nc1ccc(Cl)cc1 (configuration not stated)
CCOC(=O)C1(Cc2cccc(Cl)c2)CCCN(C(=O)c2cccc(C)n2)C1 (configuration not stated)
CCCCC(CCC(=O)Nc1nccs1)C(=O)O (configuration not stated)
C=CCN1C(=O)/C(=C/c2ccsc2)SC1=S
Cc1c(Cl)c(C(=O)N2CCCC2)nn1C
O=C(CN1C(=O)NC2(CCCC2)C1=O)Nc1ccc(F)c(F)c1F
CCCn1nnnc1NCc1cc(Br)ccc1OC
CCCCNC(=O)c1ccc(-n2c(=S)[nH]c3ccccc3c2=O)cc1
CCn1ncc(Br)c1C(=O)Nc1cccc(F)c1
N/C(=N\OC(=O)Cc1ccccc1[N+](=O)[O-])c1cccnc1
COc1ccccc1NC(=O)N(c1c(N)n(Cc2ccccc2)c(=O)[nH]c1=O)C1CCCC1
Cc1ccc(/C=N/NC(=O)NN(C)c2ncc(C(F)(F)F)cc2Cl)cc1
Cc1c(C(=O)OCC(=O)NC(=O)NC2CCCCC2)cccc1[N+](=O)[O-]
CCN(CC)S(=O)(=O)c1ccc(/C=C/C(=O)OCC(=O)N(C)C)cc1
Cc1cccc(N=Nc2c(O)[nH]c3ccc(F)cc23)c1
O=C(CN1CC[n+]2c(-c3cccs3)csc21)c1ccc(-c2ccccc2)cc1
Cc1c(Cl)c(C(F)(F)F)nn1CC(=O)NCc1ccco1
Oc1ccc(/C=N\Nc2nncc(-c3ccccc3)n2)cc1
CC(C)CNC(=O)CC1Nc2ccccc2NC1=O (configuration not stated)
Cc1ccc(Cl)c2c(N=Nc3ccccc3)c(O)[nH]c12
CC1CCN(CCCNC(=O)c2ccc3c(=O)n(Cc4ccc(Cl)cc4)c(=S)[nH]c3c2)CC1
CN(C)c1ccc(C(=O)OCC(=O)NC2CCCCCC2)cc1
O=C(NNC(=S)NC(=O)c1ccc(Br)cc1)c1ccc([N+](=O)[O-])cc1
CCCCOc1ccc(C(=O)N2CCNC(=O)C2CC(=O)OC(C)C)cc1 (configuration not stated)
Cc1cc(SCC(=O)OCC(=O)c2c(N)n(C)c(=O)n(C)c2=O)c(C)cc1Br
NC(=O)c1cc2ccccc2o/c1=N\NC(=O)c1ccncc1
O=C(NCc1ccccc1Cl)C1CC(=O)N(Cc2ccccc2)C1 (configuration not stated)
CC1=C(C#N)C(Nc2ccc(Cl)cn2)(C(F)(F)F)C(=O)N1 (configuration not stated)
CC12CNCC(C)(CN(C3(O)C(=O)Nc4ccc(Br)cc43)C1)C2=O (configuration not stated)
COc1ccc(CC(=O)NNC(=O)CCc2ccccc2)cc1OC
